Shown are actives, neighbours in structure and some others; about 3.5% of the full set was active somewhere.
NS1 function inh = qHTS Assay for Inhibitors of Influenza NS1 Protein Function; Potency, µM (highest dose often 46.1 µM), inactives show at the top dose activity, positive = more growth; actives 0.4% (n = 270,000); AID 2326, 2010; calls by dose curve; also: actives are rising curves; nearly all actives have a fitted effect of over 50% in size
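Compounds were scored for reversing the slow growth caused by influenza A NS1 in S. cerevisiae, measured by optical density at 600 nm. Assay medium contained 2% galactose at pH 6.0; NS1-free yeast of the same strain were the positive control.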
Tb PYK inh = qHTS of Trypanosoma Brucei Inhibitors. pyruvate kinase (Trypanosoma brucei), Q57TT1. TbPYK enzyme, Kinase-Glo Plus ATP luminescence, 45 min. Potency, µM (titrated, usually from 76.8 µM), for the others: at the top dose activity, negative = inhibition, hits mostly inhibitors. actives 0.12% (n = 410,000). AID 624173, 2012; also: % is scaled to controls: 0 for no effect and ±100 for the full control effect; nearly all actives have a fitted effect of over 50% in size
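T. brucei PYK with substrate was exposed to pin-transferred compounds across a concentration series, then started with 130 uM ADP (final). After 45 min at room temperature, Kinase-Glo Plus luminescence was read, normalized and curve-fitted.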
Sm TGR block = qHTS Assay for the Inhibitors of Schistosoma Mansoni Peroxiredoxins; Schistosoma mansoni thioredoxin glutathione reductase (TGR), Q962Y6; purified TGR, DTNB reduction, TNB absorbance 405 nm; Potency, µM (titrated, usually from 114 µM), without a hit: top-dose activity change, negative = inhibition, actives largely listed as inhibitors; actives 3% (n = 360,000); also: % is scaled to controls: 0 for no effect and ±100 for the full control effect; nearly all actives have a fitted effect of over 60% in size
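TGR 20 nM + NADPH 100 uM (dispensed conc.), cpd preinc 15 min RT; start with NADPH (500 uM addition) then DTNB (15 mM addition). Kinetic TNB absorbance, 405 nm filter. Four-parameter Hill fit across titration.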
LmPK inh = qHTS Assay for Inhibitors of Leishmania Mexicana Pyruvate Kinase (LmPK). actives 0.37% (n = 290,000). AID 1721, 2009. Q27686. purified LmPK, Kinase-Glo ATP luminescence, 1 h. Potency, µM (highest dose often 57.5 µM), without a hit: at the top dose activity change, negative = inhibition, usual class: inhibitors; also: % is scaled to controls: 0 for no effect and ±100 for the full control effect
Target sequence (Q27686 whole entry, looked up): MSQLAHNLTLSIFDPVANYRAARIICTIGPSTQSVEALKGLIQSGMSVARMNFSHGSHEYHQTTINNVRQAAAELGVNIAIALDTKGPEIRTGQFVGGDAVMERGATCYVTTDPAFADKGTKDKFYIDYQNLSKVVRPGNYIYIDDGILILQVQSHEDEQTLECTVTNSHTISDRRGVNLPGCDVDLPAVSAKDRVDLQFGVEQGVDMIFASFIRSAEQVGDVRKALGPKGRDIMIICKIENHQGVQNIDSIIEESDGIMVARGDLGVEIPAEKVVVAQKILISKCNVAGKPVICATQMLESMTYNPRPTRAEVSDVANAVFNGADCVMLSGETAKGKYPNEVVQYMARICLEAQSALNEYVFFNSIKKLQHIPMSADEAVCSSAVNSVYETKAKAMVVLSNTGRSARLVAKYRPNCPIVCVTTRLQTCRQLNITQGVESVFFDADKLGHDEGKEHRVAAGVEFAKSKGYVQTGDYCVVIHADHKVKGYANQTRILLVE
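In 50 mM imidazole pH 7.2 with 7 mM MgCl2, LmPK (0.1 nM) turned over PEP (0.5 mM) and ADP (0.1 mM) for 1 h at room temperature. Luciferase read-out of ATP.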
FBPA Giardia inh = qHTS Assay for Inhibitors of Fructose-1,6-bisphosphate Aldolase from Giardia Lamblia | actives 0.71% (n = 290,000) | Potency, µM (titrated, usually from 59.6 µM), without a hit: at the top dose activity, negative = inhibition, most hits filed as inhibitors | purified Giardia FBPA | A8B2U2 | AID 2451, 2010; also: % is scaled to controls: 0 for no effect and ±100 for the full control effect; nearly all actives have a fitted effect of over 55% in size
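Giardia FBPA (40 nM reagent) was preincubated 10 min at RT with compound (up to 57.5 uM final), then substrate plus GAPDH/TPI/NAD/arsenate coupling system with diaphorase/resazurin was added; resorufin fluorescence (525/598 nm) was read after 20 min.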
RE007 growth inh = qHTS Assay for Inhibitors of the HIV-1 protein Vpr; S. pombe RE007 Vpr strain, BacTiter-Glo ATP luminescence, 24 h; Potency, µM (series often up to 92.2 µM), for the others: at the top dose activity change, negative = less growth, usual class: inhibitors; actives 0.21% (n = 360,000); active = well fitted falling curve with a large enough effect; inconclusive = small, poorly fitted or top-dose-only effect; inactive = no such curve, though single readings can be large or run the other way; also: % is scaled to controls: 0 for no effect and ±100 for the full control effect; nearly all actives have a fitted effect of over 50% in size
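Fission yeast RE007 carrying one integrated HIV-1 vpr copy, seeded at OD 0.01 in PMG+AL medium with 23 nL pinned compound. Grown 24 h at 30 degrees; viability read by BacTiter-Glo luminescence after 5 min.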
The depositor's hits bear a star; u = inconclusive; x = no result shown; [ ] = dose if it differs, or a comment. Unless noted, calls follow the shape of the dose curve; as a rule, active = well fitted curve in the direction sought with a large enough effect; inconclusive = small, poorly fitted or top-dose-only effect, or another doubt; inactive = no such curve, though single readings can be large; an effect the other way counts as inactive or inconclusive. Potency is read from the fitted curve at half-maximal effect.

SMILES | NS1 function inh | Tb PYK inh | Sm TGR block | LmPK inh | FBPA Giardia inh | RE007 growth inh
CCOC(=O)Cc1csc(NC(=O)/C=C/c2ccco2)n1 | -40% | -6% | 11µM* | 1% | -2% | 11%
Cc1ccc2c(c1)CCCN2C(=O)c1c(C)noc1C | -3% | 3% | -9% | 2% | 2% | 5%
CCc1ccc2c(c1)C(c1ccc(N3CCOCC3)cc1)=NNC(c1ccncc1)=N2 | 1% | 4% | x | -1% | -2% | -22%
COc1ccc(S(=O)(=O)/N=C2\C=C(Nc3ccc(O)cc3)C(=O)c3ccccc32)cc1 | 0% | -27% | -3% | -21% | u | -21%
Cc1cc(Sc2nnc(/N=C/N(C)C)s2)c2ccccc2n1 | -40% | -1% | 3.5µM* | 1% | 1% | 7%
COc1ccc(C)cc1N(C)C(=O)c1sc2nc3n(c(=O)c2c1C)CCCCC3 | x | -2% | 22µM* | x | x | x
Cc1cc(C)cc(NC(=O)C2CCN(c3nc4ccccc4nc3C(F)(F)F)CC2)c1 | x | -5% | -3% | x | x | x
CCCCn1c(SCC(=O)Nc2cc(C)on2)nnc1-c1cccs1 | 0% | 1% | 5% | 1% | 8% | 28%
c1cncc(C2Nc3cccc4cccc(c34)N2)c1 | -1% | 0% | 8.9µM* | -14% | u | -10%
CCc1cc2c(nc1CC)CCN(CC/C(C)=N/OC[C@@H](O)COCc1ccco1)C2 | x | x | x | x | 1%[12.9 µM] | x
CCN(CC)c1cc(C)c2cc(NC(=O)/C=C/c3ccc(C)cc3)ccc2n1 | x | 0% | -2% | x | x | x
Cc1cc(O)c(C(c2ccccc2Cl)N2CCCCC2)c(=O)n1Cc1ccco1 (stereo not drawn) | x | 0% | 4.5µM* | x | x | x
COc1ccc(NC(=O)Cn2cnc3c(oc4ccccc43)c2=O)cc1OC | x | -9% | -2% | x | x | x
O=C1Cc2cc(S(=O)(=O)N3CCN(c4ccc(O)cc4)CC3)ccc2N1 | x | -23% | x | x | x | x
CC(C)OC(=O)CSc1nc(N)c(C#N)c(-c2ccco2)c1C#N | 20% | -6% | 40µM* | 2% | u | -5%
CCc1nn(CC(=O)N(CC)Cc2ccccc2)c(=O)c2cc3occc3n12 | x | -4% | -15% | x | x | x
CCc1ccc(Cn2c(CNS(=O)(=O)c3ccc(F)c(Cl)c3)nc3cccnc32)cc1 | x | 6% | 4% | x | x | x
O=C(Cn1ncc(Cl)c(Cl)c1=O)N1CCN(S(=O)(=O)c2ccc3ccccc3c2)CC1 | 19% | -1% | 22µM* | -1% | 6% | 16%
COc1ccc(/C=N/Nc2nnc(C)n2N)cc1OC(C)=O | -6% | 5% | 7% | 3% | u | -14%
O=C(COc1ccc(Cl)cc1)NCC(c1ccco1)S(=O)(=O)c1ccc(Cl)cc1 (stereo not drawn) | x | -18% | 28µM* | x | x | x
Cn1c(-c2c(N)n(CCc3ccccc3)c3nc4ccccc4nc23)nc2ccccc21 | -133% | -5% | -22% | 8% | 13% | u
N#Cc1nc(-c2ccc(OCc3ccccc3)cc2)oc1NCc1cccnc1 | -2% | -3% | 6% | 4% | -1% | -21%
O=C(O)c1cc(O)c2c(c1)[C@H]([C@H]1c3cc(C(=O)O)cc(O)c3C(=O)c3c(O[C@@H]4OC(CO)C(O)C(O)C4O)cccc31)c1cccc(O[C@@H]3OC(CO)C(O)C(O)C3O)c1C2=O (stereo partly drawn) | x | -9% | x | x | 18µM* | x
Cn1c(=O)c2c(-c3ccccc3Cl)n(Cc3ccc(Cl)cc3)cc2n(C)c1=O | x | 2% | 4% | x | x | x
CCS(=O)(=O)c1ncc(Cl)c(C(=O)Nc2ccc(S(=O)(=O)N(C)c3ccccc3)cc2)n1 | -1% | 7% | 0.5µM* | 0% | 1% | 5%
SMILES | NS1 function inh | Tb PYK inh | Sm TGR block | LmPK inh | FBPA Giardia inh | RE007 growth inh
O=C(N/N=C/c1cccs1)c1n[nH]c2c1CCC2 | 7% | -18% | 2% | 25µM* | -1% | -1%
CCN(CC(=O)Nc1cc(Cl)ccc1C)C(=O)CCOc1ccccc1C | 1% | -5% | 35µM* | 9% | x | 20%
O=C(CSc1nnc(Cc2ccccc2)o1)NCc1ccco1 | 16% | 5% | 45µM* | 4% | 2% | 13%
COc1cccc(-c2nc(CS(=O)(=O)CC(=O)N3CCN(c4ccccn4)CC3)c(C)o2)c1 | -73% | 3% | 50µM* | 4% | 4% | -1%
Cc1csc(NC(=O)/C=C/c2ccco2)n1 | 7% | -7% | 50µM* | -10% | -7% | 4%
CCCCCCC(=O)N(O)C1CC(=O)N(c2ccc(Cl)cc2)C1=O (stereo not drawn) | -67% | -24% | 0.56µM* | -25% | -16% | 4µM*
O=C1N[C@H](Cc2ccccc2)CO1 | x | 3% | 3% | x | x | -2%
Cn1c(-c2c(N)n(C3CCCC3)c3nc4ccccc4nc23)nc2ccccc21 | -132% | -9% | 13% | 2% | 26% | 7.1µM*
CCOc1ccc(NC(=O)Cn2c(=O)n(Cc3ccc(C(=O)NCc4ccc(C)cc4)cc3)c(=O)c3ccccc32)cc1 | x | -4% | -11% | x | x | x
CCN(CC)C(=O)c1c(NC(=O)c2ccccc2F)sc2c1CCC(C(C)(C)C)C2 (stereo not drawn) | x | 2% | 1% | x | x | x
COc1ccccc1N=c1oc2cc(O)ccc2cc1C(N)=O | -65% | -3% | 0% | -16% | 10% | 8.9µM*
Cc1ccc(-n2nc3c(N4CCC(C(=O)N5CCCCC5)CC4)nnc(C)c3c2C)cc1 | x | 1% | -7% | x | x | x
Cc1nc2ccc(NC(=O)c3cc([N+](=O)[O-])cc([N+](=O)[O-])c3Cl)cc2s1 | x | -9% | 0.5µM* | 0% | -2% | x
O=C1c2cccc3cccc(c23)C(=O)N1CCCc1n[nH]c(=S)n1-c1ccccc1 | 11% | 7.1µM* | x | -5% | 7% | 1%
CC(C)(C)c1ccc(C(=O)Nn2c(CCC(=O)O)ccc2-c2cccs2)cc1 | u | -7% | 50µM* | 11% | 13% | 13%
Cc1cccc(N(C)C(=O)Cc2c(C(=O)O)[nH]c3ccccc23)c1 | x | -1% | -5% | x | x | x
Cc1ccc(S(=O)(=O)NCC(=O)N(CCc2ccccc2)CC(=O)NCc2ccco2)cc1 | -1% | -3% | 35µM* | 1% | 4% | 26%

Source: PubChem
